Structures are written as SMILES. Active and inactive are the calls of the source. The calls were made as follows: active = hit-call score of the fitted dose curve at least 0.9, where 1 is the maximum; inactive = score below 0.9.

Our source for the AC50 values is PubChem BioAssay AID2284129 (EPA ToxCast).

Sequence of human Cyclooxygenase COX2, PTGS2 (gene 5743) (P35354 whole entry, looked up): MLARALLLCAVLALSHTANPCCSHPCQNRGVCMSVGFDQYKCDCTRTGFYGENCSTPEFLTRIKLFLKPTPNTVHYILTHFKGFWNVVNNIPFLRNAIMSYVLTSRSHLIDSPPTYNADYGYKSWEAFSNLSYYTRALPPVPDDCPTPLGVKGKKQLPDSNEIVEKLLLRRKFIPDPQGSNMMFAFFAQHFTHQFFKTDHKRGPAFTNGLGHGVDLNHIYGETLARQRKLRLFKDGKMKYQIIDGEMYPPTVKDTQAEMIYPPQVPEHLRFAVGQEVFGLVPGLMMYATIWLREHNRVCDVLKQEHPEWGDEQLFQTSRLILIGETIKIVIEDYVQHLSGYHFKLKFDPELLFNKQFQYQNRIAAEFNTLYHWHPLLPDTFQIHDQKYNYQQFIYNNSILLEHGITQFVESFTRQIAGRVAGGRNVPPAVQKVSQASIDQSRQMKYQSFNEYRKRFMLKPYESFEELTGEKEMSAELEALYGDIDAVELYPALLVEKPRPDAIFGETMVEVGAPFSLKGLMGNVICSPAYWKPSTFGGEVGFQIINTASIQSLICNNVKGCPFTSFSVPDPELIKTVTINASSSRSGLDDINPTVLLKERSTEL

For the assay, the target named is human Cyclooxygenase COX2, PTGS2 (gene 5743) (UniProt P35354). The assay can be described thus: ERF_FR_ENZ_hPTGS2: Eurofins (ERF) Enzymatic LeadHunter Assay for human Cyclooxygenase COX2, conducted at France lab site. The protocol:
ERF_FR_ENZ_hPTGS2 is a biochemical, single-readout assay that uses extracted gene-proteins in a cell-free assay. Measurements were taken 0.083 hour after chemical dosing in a 96-well plate. See COX2 Human Cyclooxygenase Enzymatic Assay, Cerep.ERF_FR_ENZ_hPTGS2 is an assay component calculated from the ERF_FR_ENZ_hPTGS2 assay. It is designed to measure enzyme activity using a type of enzyme reporter as detected by fluorescence intensity with fluorimetry technology.Data from the assay component ERF_FR_ENZ_hPTGS2 was analyzed at the assay endpoint, ERF_FR_ENZ_hPTGS2, in the positive analysis fitting direction relative to DMSO as the negative control and baseline of activity. Using a type of enzyme reporter, loss-of-signal activity can be used to understand changes in binding as they relate to gene PTGS2. To generalize the intended target to other relatable targets, this assay endpoint is annotated to the stress response intended target family, where the subfamily is cyclooxygenase.
Human cells are incubated for 5 minutes at room temprature with Arachidonic acid (1.2uM) + ADHP (25 uM) as sunstrate and ns-398 as control inhibitor. Test Sample Requirements: Minimum for 1) Screen: 60 ul of 10 mM stock -OR- 1 mg (pre-weighed) for 10 uM final testing. 2) Dose Response: 90 ul of 10 mM stock -OR- 1 mg (pre-weighed) for a top concentration at 10 uM.
For `COc1cc(CCC(=O)CC(=O)CCc2ccc(O)c(OC)c2)ccc1O`, the AC50 – broadly, the concentration at which the activity in the assay is half-maximal – is 274 nM (active).
